In PubChem BioAssay (NCATS) one finds Potency data, which are given here for 26 compounds.

Each structure is given as a SMILES string. Inconclusive results are not listed. A call without a number means that no potency is given here. Calls of active or inactive are those of the source. The call rests on the fitted dose curve; in most records, active means well fitted cell-killing curve with a large enough effect; inconclusive means small, poorly fitted or top-dose-only effect; inactive means flat fitted curve, though single readings scatter.
Potency means the concentration at half of the fitted maximal effect.

This experiment is described as follows: Cellular viability qHTS for adrenocortical cancer (ACC) cell line NCI-H295R (AID 1963990). Further: nearly all actives have a fitted effect of over 60% in size. The conditions noted are these: CellTiter-Glo ATP luminescence, 48 h; series mostly up to 46.1 µM. The method in brief: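 Adrenocortical carcinoma cells, suspended at 300 000 cells/mL in serum-free DMEM plus ITS, rested overnight before pin transfer of compound. After two days' incubation, ATP-dependent luminescence was recorded and curve-fitted.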
In general terms: qHTS replaces the single test concentration by a dilution series.
Regarding `CCOC(=O)c1c(N)sc2c1CCN(Cc1ccccc1)C2`, the Potency result is “inactive”. For `OCCOCCN1CCN(C(c2ccccc2)c2ccc(Cl)cc2)CC1` (stereo unspecified), the Potency result is “inactive”. For `O=C(C1CCCCC1)N1CC(=O)N2CCCc3ccccc3C2C1` (stereo unspecified), the Potency was 29.1 µM (active).

Take `Nc1nccc(-c2c(-c3ccc(F)cc3)ncn2C2CCCCC2)n1`: the Potency result is “inactive”.

For `CN(C(=O)CCCOc1ccc2[nH]c(=O)ccc2c1)C1CCCCC1`, the Potency result is “inactive”.

Turning to `CC(C)NC[C@@H](O)COc1cccc2ccccc12`, the Potency result is “inactive”. As for `CC(C)=CCC1C(=O)N(c2ccccc2)N(c2ccccc2)C1=O`, the Potency is 20.6 µM (active). As for `CCCCCCOc1ccccc1C(N)=O`, the Potency entry is “inactive”. With `CC1(COc2ccc(CC3SC(=O)NC3=O)cc2)CCCCC1` (stereo unspecified), the Potency was 16.4 µM (active). As for `O=C1NC(=O)/C(=C/c2ccc3nccnc3c2)S1`, the Potency entry is “inactive”. On to `COc1ccc(-n2c(SCCCN3C(=O)c4cccc5cccc(c45)C3=O)nnc2-c2ccncc2)cc1`, for which the Potency entry is “inactive”. Turning to `O=C(CCCN1CCC(O)(c2ccc(Br)cc2)CC1)c1ccc(F)cc1`, the Potency result is “inactive”.

Take `CCCCN(CCCC)C(C(N)=O)c1ccc(OC)cc1` (stereo unspecified): the Potency result was “inactive”. Regarding `C/C=C(/C(=C/C)c1ccc(OC(C)=O)cc1)c1ccc(OC(C)=O)cc1`, the Potency was 23.1 µM (active). For `NC(=O)c1ccc2nc(-c3ccc(C4(N)CCC4)cc3)c(-c3ccccc3)n2n1`, the Potency was 6.31 µM (active). In the case of `NC1=NCC2c3ccccc3Cc3ccccc3N12` (stereo unspecified), the Potency entry was “inactive”. Turning to `CCN(CC)CCCN(c1ccccc1)C1Cc2ccccc2C1`, the Potency was 25.9 µM (active). As for `NS(=O)(=O)Oc1ccc2c3c(c(=O)oc2c1)CCCCC3`, the Potency result is “inactive”.

With `CCN(CCCc1ccccc1)CCCc1ccccc1`, the Potency entry is “inactive”.

On to `CC(=C(CCOC(=O)C(C)C)SSC(CCOC(=O)C(C)C)=C(C)N(C=O)Cc1cnc(C)nc1N)N(C=O)Cc1cnc(C)nc1N`, for which the Potency entry was “inactive”. `CC#CC(=O)N1CCC[C@H]1c1nc(-c2ccc(C(=O)Nc3ccccn3)cc2)c2c(N)nccn12`: the Potency entry is “inactive”.

For the compound `Cn1cc(/C=C2\C(=O)Nc3cccnc32)c2ccccc21`, the Potency entry was “inactive”.

Take `OCCOc1ccc(/C(=C(/CCCl)c2ccccc2)c2ccccc2)cc1`: the Potency was 25.1 µM (active). Turning to `C[C@H](N)C(=O)N[C@@H](C)C(=O)NC1[C@H]2CN(c3nc4c(cc3F)c(=O)c(C(=O)O)cn4-c3ccc(F)cc3F)C[C@@H]12` (stereo partly specified), the Potency result is “inactive”. Turning to `O=C(NO)c1cnc(NC2(c3cccc(F)c3)CCCCC2)nc1`, the Potency is 3.16 µM (active). On to `CCCCC(CC)CN1CN(CC(CC)CCCC)CC(C)(N)C1` (stereo unspecified), for which the Potency entry was “inactive”.
